Source: PubChem BioAssay (NCATS)
Records with an inconclusive call do not appear. Activity calls are given as the source filed them. Calls come from the whole dose curve; as a rule, active = well fitted curve in the direction sought with a large enough effect; inconclusive = small, poorly fitted or top-dose-only effect, or another doubt; inactive = no such curve, though single readings can be large; an effect the other way counts as inactive or inconclusive.

Columns and labels:
[1] = biological target: Calcium and integrin-binding protein 1 (Homo sapiens) (UniProt Q99828); experiment: Primary qHTS for Identification of Calcium Integrin Binding Protein 1 (CIB1) Competitor (AID 1508620);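 note: GST tagged CIB1 binding a fluorescein labelled alphaIIb integrin peptide tracer; top concentration of the series differs between compounds; % is set by controls: 0 for no effect and ±100 for the full control effect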
Chain of Calcium and integrin-binding protein 1 (Homo sapiens) (Q99828 whole entry, looked up): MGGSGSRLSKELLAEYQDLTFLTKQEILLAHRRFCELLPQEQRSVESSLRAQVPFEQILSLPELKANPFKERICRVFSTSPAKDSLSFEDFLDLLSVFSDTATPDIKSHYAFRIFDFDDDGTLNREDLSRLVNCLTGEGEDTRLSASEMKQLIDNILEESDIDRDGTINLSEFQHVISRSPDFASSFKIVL
Summary of the method: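 Fluorescence polarization competition: GST-tagged CIB1 (1 uM final) preincubated with compound 15 min at room temperature, then FITC-labelled alphaIIb peptide (100 nM final) added. After 15 min at room temperature, polarization read at Ex 480/Em 540.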

[2] = Primary qHTS for inhibitors of nuclear receptor binding SET domain protein 2 (NSD2) in an isogenic RCH-ACV NSD2 p.E1099K mutant (9B) (AID 1645876); note: nearly all actives have a fitted effect of over 70% in size; note: potency is the fitted concentration of half-maximal effect
[3] = biological target: Phospholipid hydroperoxide glutathione peroxidase GPX4 (Homo sapiens) (UniProt P36969); experiment: Primary qHTS Assay for Inhibitors of Recombinant Selenoprotein Glutathione Peroxidase 4 (GPX4) (AID 1845192); note: % is set by controls: 0 for no effect and ±100 for the full control effect; nearly all actives have a fitted effect of over 65% in size
Chain of Phospholipid hydroperoxide glutathione peroxidase GPX4 (Homo sapiens) (P36969 whole entry, looked up): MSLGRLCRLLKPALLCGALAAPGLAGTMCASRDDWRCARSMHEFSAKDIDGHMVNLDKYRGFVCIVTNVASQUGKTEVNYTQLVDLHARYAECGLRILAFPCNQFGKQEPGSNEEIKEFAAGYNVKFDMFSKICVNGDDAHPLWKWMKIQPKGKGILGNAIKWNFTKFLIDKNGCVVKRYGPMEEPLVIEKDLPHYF
Summary of the method: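 GR-coupled assay: recombinant GPX4 preincubated 30 min with compound at room temperature; final 200 nM GPX4, 1 mM GSH, 0.5 mM cumene hydroperoxide, 0.5 mM NADPH, 100 nM GR, 0.01% BSA, pH 7.5 Tris. NADPH fluorescence (340/450 nm) read at 0 and 15 min.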

[4] = biological target: Luciferin 4-monooxygenase (Photinus pyralis) (UniProt P08659); experiment: Primary firefly luciferase (FLuc) qHTS assay for identification of artifact compounds. (AID 1845220); conditions: outcome: dose series up to 54.1 µM unless noted; note: nearly all actives have a fitted effect of over 60% in size
Summary of the method: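 Titrated compounds were incubated 15 min at RT, protected from light, with luciferin and ATP at 10 uM; reaction started with 10 nM FLuc, luminescence imaged at 5 min, and concentration-response fitted by Hill equation.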

[5] = Primary fluorescence-based thiol-reactive (MSTI) qHTS assay for identification of artifact compounds. (AID 1845221);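 note: thiol-reactive compounds lower the probe fluorescence signal; nearly all actives have a fitted effect of over 65% in size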
Summary of the method: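 Curve-fitted percent inhibition (4-parameter Hill) derived from fluorescence, Ex 525/Em 598 nm, scaled with Acetyl-MSTI and MSTI; 1 h incubation at room temperature.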

[6] = tested on: Nanoluciferase (engineered Oplophorus gracilirostris luciferase); experiment: Primary Nanoluciferase (NLuc) qHTS assay for identification of artifact compounds. (AID 1845222);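 note: NLuc secreted into diluted conditioned medium of S16 cells; 0% = DMSO and -100% = no enzyme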
Summary of the method: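 qHTS format, against NLuc in S16 cell-conditioned medium. Nano-Glo substrate 1:100 was added after 15 min at room temperature. Luminescence was taken after a further 5 min.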

[7] = Primary redox qHTS assay for identification of artifact compounds. (AID 1845223);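 note: 0% = DMSO and 100% = reference compound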
Summary of the method: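 Amplex Red (25 uM) and HRP (250 mU/mL) in HBSS, with compounds for 15 min, then 250 uM DTT for 30 min, room temperature, dark. Fluorescence 525/598 nm read; normalized to DMSO and 10 uM DA3003; Hill fit.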

[8] = tested on: CRL-7250; experiment: Cytotoxic Profiling of Annotated Libraries Using Quantitative High-Throughput Screening (AID 1296008); conditions: Five cell lines viability, CellTiter-Glo ATP luminescence, 48-72 h; max response: stronger effect = lower value; note: nearly all actives have a fitted effect of over 60% in size; note: potency is the fitted concentration of half-maximal effect; for max response: % is set by controls: 0 for no effect and ±100 for the full control effect
Summary of the method: (§1)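 Cells exposed to compounds for 48 or 72 hr at 37 degrees Celsius. Viability read as ATP-coupled luminescence with CellTiter-Glo after 10 min at room temperature.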

[9] = tested on: HEK293; experiment: as above; conditions: Five cell lines viability, CellTiter-Glo ATP luminescence, 48-72 h; max response: stronger effect = lower value
Summary of the method: as §1

[10] = tested on: NIH3T3; experiment: as above; conditions: Five cell lines viability, CellTiter-Glo ATP luminescence, 48-72 h; max response: stronger effect = lower value
Summary of the method: as §1

[11] = tested on: C33A; experiment: Primary qHTS to identify gynecologic anti-cancer compounds using libraries of approved drugs and bioactive compounds (AID 1345084); conditions: Gynecologic cancer cell panel viability, ATPlite luminescence, 48 h; series mostly up to 57.5 µM; note: nearly all actives have a fitted effect of over 55% in size; note: potency is the fitted concentration of half-maximal effect
Summary of the method: (§2)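 Cytotoxicity screen measuring ATP content by luciferase luminescence. Each compound is applied at five concentrations for 48 h at 37 C with 5% CO2.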

[12] = tested on: CAOV3; experiment: as above; conditions: Gynecologic cancer cell panel viability, ATPlite luminescence, 48 h; series mostly up to 57.5 µM
Summary of the method: as §2

[13] = tested on: CASKI; experiment: as above; conditions: Gynecologic cancer cell panel viability, ATPlite luminescence, 48 h; series mostly up to 57.5 µM
Summary of the method: as §2

[14] = tested on: Es-2; experiment: as above; conditions: Gynecologic cancer cell panel viability, ATPlite luminescence, 48 h; series mostly up to 57.5 µM
Summary of the method: as §2

[15] = tested on: Hek293T; experiment: as above; conditions: Gynecologic cancer cell panel viability, ATPlite luminescence, 48 h, control line for the selectivity index; series mostly up to 57.5 µM
Summary of the method: as §2

[16] = tested on: JEG-3; experiment: as above; conditions: Gynecologic cancer cell panel viability, ATPlite luminescence, 48 h; series mostly up to 57.5 µM
Summary of the method: as §2

[17] = tested on: OV90; experiment: as above; conditions: Gynecologic cancer cell panel viability, ATPlite luminescence, 48 h; series mostly up to 57.5 µM
Summary of the method: as §2

[18] = tested on: PA-1; experiment: as above; conditions: Gynecologic cancer cell panel viability, ATPlite luminescence, 48 h; series mostly up to 57.5 µM
Summary of the method: as §2

[19] = tested on: Tov-21-G; experiment: as above; conditions: Gynecologic cancer cell panel viability, ATPlite luminescence, 48 h; series mostly up to 57.5 µM
Summary of the method: as §2

[20] = tested on: Tov112D; experiment: as above; conditions: Gynecologic cancer cell panel viability, ATPlite luminescence, 48 h; series mostly up to 57.5 µM
Summary of the method: as §2

COc1ccsc1CNCC[C@@]1(c2ccccn2)CCOC2(CCCC2)C1
inactive: Potency [1] | Potency [2] | Potency [3] | outcome [4] | Potency [5] | Potency [6] | Potency [7] | max response [8] -5.82% | max response [9] -0.102% | max response [10] -1.76% | Potency [11] | Potency [12] | Potency [13] | Potency [14] | Potency [15] | Potency [16] | Potency [17] | Potency [18] | Potency [19] | Potency [20]

CCC(C)(O)C1(C(=O)O)COC(=O)C1 (stereo not drawn)
inactive: Potency [1] | Potency [2] | Potency [3] | outcome [4] inactive [at 86.2 µM] | Potency [6] | Potency [7] | max response [8] -3.51% | max response [9] 0.689% | max response [10] -1.83% | Potency [11] | Potency [12] | Potency [13] | Potency [14] | Potency [15] | Potency [16] | Potency [17] | Potency [18] | Potency [19] | Potency [20]

Cc1c(Cl)c(OCC(=O)N2CCN(C)CC2)nc2sc(C(=O)NC3CC3)c(N)c12
inactive: Potency [2] | Potency [3] | outcome [4] | Potency [5] | Potency [6] | Potency [7] | max response [8] -0.463% | max response [9] -7.33% | max response [10] 0.637% | Potency [11] | Potency [12] | Potency [13] | Potency [14] | Potency [15] | Potency [16] | Potency [17] | Potency [18] | Potency [19] | Potency [20]

CC(=O)O[C@H]1CC[C@@]2(CI)C(=CC[C@@H]3[C@@H]2CC[C@]2(C)C(=O)CC[C@@H]32)C1
inactive: Potency [1] | Potency [3] | outcome [4] | Potency [5] | Potency [6] | outcome [8] | max response [9] -18.2% | max response [10] 0.959% | Potency [11] | Potency [12] | Potency [13] | Potency [14] | Potency [15] | Potency [16] | Potency [17] | Potency [18] | Potency [19] | Potency [20]

C[C@@H]1CN(Cc2ccc(F)cc2)CCN1C(=O)COc1ccc(Cl)cc1NC(N)=O
active: Potency [8] 731 nM | Potency [9] 1300 nM | Potency [11] 2510 nM | Potency [17] 8910 nM
inactive: Potency [1] | Potency [3] | outcome [4] | Potency [5] | Potency [6] | Potency [7] | Potency [16] | Potency [19]

CCc1nn(C)c(C(=O)NCc2ccc(Oc3ccc(C)cc3)cc2)c1Cl
inactive: Potency [1] | Potency [3] | outcome [4] | Potency [5] | Potency [6] | Potency [7] | Potency [12] | Potency [14] | Potency [16] | Potency [19] | Potency [20]
active: Potency [2] 817 nM | Potency [8] 6.5 nM | Potency [9] 7.3 nM | Potency [17] 631 nM

NC(=O)c1ncn2c1CN=C(c1ccccc1Br)c1cc(F)ccc1-2
inactive: Potency [1] | Potency [2] | Potency [3] | outcome [4] | Potency [5] | Potency [6] | Potency [7] | max response [8] -2.22% | max response [9] 0.36% | max response [10] 1.84% | Potency [11] | Potency [12] | Potency [13] | Potency [14] | Potency [15] | Potency [16] | Potency [17] | Potency [18] | Potency [19] | Potency [20]

C=CCN1CCC2(C)c3cc(O)ccc3C[C@H]1[C@H]2C
inactive: Potency [1] | Potency [2] | outcome [4] | Potency [5] | Potency [6] | Potency [7] | max response [8] -1.35% | max response [9] -5.37% | max response [10] 1.43% | Potency [11] | Potency [12] | Potency [13] | Potency [14] | Potency [15] | Potency [16] | Potency [17] | Potency [18] | Potency [19] | Potency [20]

C[C@]12CC[C@H](O)C[C@H]1CC[C@@H]1[C@@H]2[C@H](O)C[C@]2(C)[C@@H](c3ccc(=O)oc3)CC[C@]12O
active: Potency [2] 16.3 nM | Potency [8] 10.3 nM | Potency [9] 36.6 nM | Potency [12] 100 nM | Potency [13] 501 nM | Potency [14] 100 nM | Potency [17] 355 nM | Potency [18] 355 nM | Potency [19] 100 nM
inactive: Potency [1] | Potency [3] | outcome [4] | Potency [5] | Potency [6] | Potency [7] | Potency [16]

C=C(C)[C@@H]1[C@H]2OC(=O)[C@H]1[C@]1(O)C[C@H]3O[C@]34C(=O)O[C@H]2[C@]14C
inactive: Potency [1] | Potency [2] | Potency [3] | outcome [4] | Potency [5] | Potency [6] | Potency [7] | outcome [8] | outcome [9] | outcome [10] | Potency [11] | Potency [12] | Potency [13] | Potency [14] | Potency [15] | Potency [16] | Potency [17] | Potency [18] | Potency [19] | Potency [20]

C[C@@]1(CO)[C@H](O)CC[C@@]2(C)[C@H]1CC[C@H]1C[C@@H]3C[C@@]12CC[C@]3(O)CO
active: Potency [2] 3190 nM | Potency [9] 2550 nM | Potency [10] 6400 nM
inactive: Potency [1] | outcome [4] | Potency [5] | Potency [6] | Potency [7] | max response [8] -2.86% | Potency [11] | Potency [12] | Potency [13] | Potency [15] | Potency [16] | Potency [19]
